KB-V1 cytotox: KB-V1 MDR subline cytotoxicity | KB-V1 MDR cells viability, CellTiter-Glo, 72 h | Potency, µM (doses to about 46.1 µM), usual class: cytotoxic | actives 3.4% (n = 400,000) | AID 1347076; note: potency is the fitted concentration of half-maximal effect; nearly all actives have a fitted effect of over 60% in size
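Luminescent ATP read-out (CellTiter-Glo, 10 min) measures survival of drug-selected KB-V1 MDR cells after 72 h, 37 degrees C compound exposure. Medium: phenol-red-free DMEM, 10% FBS. Values from fitted concentration-response curves.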
Nrf2 block: blocks Nrf2 signaling. A549 ARE-Fluc reporter, luciferase luminescence, 18-24 h. Potency, µM (highest dose often 46 µM), for inactives: at the top dose activity change, negative = inhibition, hits mostly inhibitors. actives 2.1% (n = 360,000); note: potency is the fitted concentration of half-maximal effect; nearly all actives have a fitted effect of over 60% in size
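A549 ARE_Fluc cells (5000/well, 5% FBS OPTI-MEM) pre-incubated 2 h, then treated with compounds 18-24 h at 37C/5% CO2 in concentration-response. CellTiter-Fluor viability read first; BugLite luciferase luminescence after 15 min at room temperature gives Nrf2 activity.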
Giardia kill: Giardia lamblia killing; Giardia lamblia trophozoite viability; activity change, % at 7.66 µM, hits read low; actives 0.15% (n = 340,000); AID 540267; in the data active = activity change below about -80%; inconclusive = between about -30% and that limit;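 note: parasites exposed to compound for two days anaerobically before the ATP read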
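Each well holds 100 Giardia trophozoites and compound. After two days (48 hrs) at 37 deg C in anaerobic conditions, ATP is quantified by luminescence.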
A549 viability: A549 cytotoxicity, counter-screen for Nrf2 inhibitors | A549 ARE-Fluc cells, CellTiter-Fluor viability, 18-24 h | Potency, µM (highest dose often 46 µM), for inactives: at the highest dose activity change, negative = cytotoxicity, actives largely listed as inhibitors | actives 0.16% (n = 390,000); note: potency is the fitted concentration of half-maximal effect
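Cytotoxicity counterscreen: CellTiter-Fluor fluorescence was measured in A549 ARE_Fluc cells after 18-24 h of compound exposure in a concentration series. The subsequent BugLite luminescent read reports ARE-luciferase activity.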
KB-3-1 tox: KB-3-1 parental cell cytotoxicity; actives 1.4% (n = 400,000); KB-3-1 viability, CellTiter-Glo ATP luminescence, 72 h; Potency, µM (highest dose often 46.1 µM), most hits filed as cytotoxic; note: potency is the fitted concentration of half-maximal effect; nearly all actives have a fitted effect of over 60% in size
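Multi-concentration cytotoxicity screen in KB-3-1 cells grown in DMEM lacking phenol red with 10% FBS. After 72 h at 37 °C with compound, ATP-dependent luminescence was recorded.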
PI4K2A block: blocks human PI4K2A kinase activity; purified PI4K2A, ADP-Glo luminescence, 1 h; active compounds read low; Q9BTU6; activity change, negative = inhibition, % at 76.9 µM; actives 0.13% (n = 420,000); in the data active = activity change below about -50%; inconclusive = mostly about -30% to -49%;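 note: -100% = wells without enzyme as full effect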
Target sequence (Q9BTU6 whole entry, looked up): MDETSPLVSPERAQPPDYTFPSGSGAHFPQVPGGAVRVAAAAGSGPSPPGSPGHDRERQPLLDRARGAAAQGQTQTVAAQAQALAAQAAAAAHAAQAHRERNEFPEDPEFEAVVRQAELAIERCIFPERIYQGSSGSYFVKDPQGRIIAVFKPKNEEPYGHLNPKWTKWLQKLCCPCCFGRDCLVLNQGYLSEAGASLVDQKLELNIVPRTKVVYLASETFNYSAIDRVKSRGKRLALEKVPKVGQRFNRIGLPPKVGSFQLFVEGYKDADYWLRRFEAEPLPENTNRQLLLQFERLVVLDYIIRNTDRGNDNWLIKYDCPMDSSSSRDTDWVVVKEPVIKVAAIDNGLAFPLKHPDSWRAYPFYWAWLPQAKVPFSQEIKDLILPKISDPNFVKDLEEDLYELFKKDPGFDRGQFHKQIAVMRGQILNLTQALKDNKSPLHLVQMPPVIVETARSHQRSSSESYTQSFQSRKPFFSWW
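In this quantitative HTS, ADP production by PI4K2A was quantified luminescently after 1 h at ambient temperature; 100 microM adenosine served as plate-quality control.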
* = called active by the depositor. Sampled rows, rich in hits. Any-hit rate of the full collection: about 5.7%. Unless noted, calls come from the whole dose curve; as a rule, active = well fitted curve in the direction sought with a large enough effect; inconclusive = small, poorly fitted or top-dose-only effect, or another doubt; inactive = no such curve, though single readings can be large; an effect the other way counts as inactive or inconclusive. Unless noted, % is set by controls: 0 for no effect and ±100 for the full control effect.

How did CCCCC(CCc1ccccn1)C(=O)c1ccccc1 (centres undefined) do in these assays?
KB-V1 cytotox: 16µM*; Nrf2 block: 14%; Giardia kill: 3; A549 viability: 4%; KB-3-1 tox: inactive; PI4K2A block: 0

What do the screens show for `O=S(=O)(c1ccc2ccccc2c1)N1CCN(C(=S)Nc2ccccc2F)CC1`?
KB-V1 cytotox: inactive; Nrf2 block: 15µM*; Giardia kill: -7; A549 viability: -1%; KB-3-1 tox: inconclusive; PI4K2A block: -1

How did Cc1ccccc1-n1c(SCC(=O)NCc2cccs2)nc2ccccc2c1=O do in these assays?
KB-V1 cytotox: 5.8µM*; Nrf2 block: 6%; Giardia kill: 2; A549 viability: -8%; KB-3-1 tox: inactive; PI4K2A block: -1

Results for Cc1ccc(CCNC(=O)CCNS(=O)(=O)c2ccc3c(c2)oc(=O)n3C)cc1 ?
KB-V1 cytotox: inactive; Giardia kill: -14; A549 viability: 0%; KB-3-1 tox: inactive; PI4K2A block: 4

Results for O=C(NCc1ccc(Cl)cc1)c1ccc(Cn2cc(C(F)(F)F)ccc2=O)cc1 ?
KB-V1 cytotox: 16µM*; Nrf2 block: -15%; Giardia kill: -3; A549 viability: -6%; KB-3-1 tox: inactive; PI4K2A block: 1

What do the screens show for `COc1cc(OC)cc(C(=O)Nc2ccccc2C(=O)NC2CC2)c1`?
KB-V1 cytotox: 6.5µM*; Nrf2 block: -5%; Giardia kill: 12; A549 viability: -5%; KB-3-1 tox: inconclusive; PI4K2A block: 3

How did CN(C)S(=O)(=O)c1cccc(NC(=O)c2cccc(NS(=O)(=O)c3ccccc3)c2)c1 do in these assays?
KB-V1 cytotox: inconclusive; Nrf2 block: 15µM*; Giardia kill: -22; A549 viability: inconclusive; KB-3-1 tox: 12µM*; PI4K2A block: -1

Results for O=C(Nc1ccccc1)Nc1ccc(Br)cc1F ?
KB-V1 cytotox: inactive; Nrf2 block: 8%; Giardia kill: -4; A549 viability: 0%; KB-3-1 tox: inactive; PI4K2A block: 0

How did NC(CSC(c1ccccc1)(c1ccccc1)c1ccccc1)C(=O)O (centres undefined) do in these assays?
KB-V1 cytotox: inconclusive; Nrf2 block: -29%; Giardia kill: 30; A549 viability: -13%; KB-3-1 tox: 3.7µM*; PI4K2A block: 1

Results for O=C(Nc1nc(-c2cccs2)cs1)c1cccc(S(=O)(=O)N2CCCCCC2)c1 ?
KB-V1 cytotox: inactive; Nrf2 block: inconclusive; Giardia kill: -11; A549 viability: -6%; KB-3-1 tox: inactive; PI4K2A block: 6

What do the screens show for `O=C1/C(=C/c2cccc([N+](=O)[O-])c2)CSc2ccc(Cl)cc21`?
KB-V1 cytotox: inactive; Nrf2 block: -12%; Giardia kill: 25; A549 viability: 6%; KB-3-1 tox: inactive; PI4K2A block: 2

What do the screens show for `COc1ccc(CN2C(=O)c3ccnn3CC2(C)c2nnnn2-c2c(C)cccc2C)cc1` (centres undefined)?
PI4K2A block: 1

How did O=Cc1ccc2[nH]ccc2c1 do in these assays?
KB-V1 cytotox: inactive; KB-3-1 tox: inactive

How did COC(=O)Nc1ccc(S(=O)(=O)N2c3ccccc3CCC2C)cc1 (centres undefined) do in these assays?
KB-V1 cytotox: 4.1µM*; Nrf2 block: inconclusive; Giardia kill: 5; A549 viability: 0%; KB-3-1 tox: 7.3µM*; PI4K2A block: -3

How did CCc1ccc(NC(=O)CSc2nc3n[nH]c(C)c3c(=N)n2-c2ccc(C)cc2)cc1 do in these assays?
A549 viability: -14%; PI4K2A block: -5

How did Nc1ccc(C(=O)N2CCN(S(=O)(=O)c3ccc4c(c3)OCCCO4)CC2)cc1[N+](=O)[O-] do in these assays?
KB-V1 cytotox: inconclusive; Nrf2 block: 26µM*; Giardia kill: -16; A549 viability: inconclusive; KB-3-1 tox: inconclusive; PI4K2A block: 1

How did COc1ccccc1C(=O)Nc1ccc(S(=O)(=O)N2CCOCC2)cc1 do in these assays?
KB-V1 cytotox: inconclusive; Giardia kill: 3; A549 viability: -1%; KB-3-1 tox: inactive; PI4K2A block: 6

Results for CCCS(=O)(=O)NCCc1csc2nc(-c3ccc(OC)cc3)nn12 ?
A549 viability: -2%; PI4K2A block: -6

What do the screens show for `Cc1ccc(-c2c(C3C4C=CCC(C)C4C(=O)N3Cc3ccccc3)ccc3ccccc23)cc1` (centres undefined)?
Nrf2 block: inconclusive; Giardia kill: 11; A549 viability: -2%

How did N#C/C(=N\Nc1cc(Cl)cc(Cl)c1)c1nnc2n1CCCCC2 do in these assays?
KB-V1 cytotox: inactive; Nrf2 block: 18µM*; Giardia kill: 1; A549 viability: inconclusive; KB-3-1 tox: inactive; PI4K2A block: 1

Results for CCOC(=O)N1CCC(NC(=O)C2CCCN(Cc3nc(-c4cccc(Cl)c4)oc3C)C2)CC1 (centres undefined) ?
KB-V1 cytotox: inactive; Nrf2 block: 16µM*; Giardia kill: 1; A549 viability: -16%; KB-3-1 tox: inconclusive; PI4K2A block: 4

How did CCOC(=O)c1ccc(N2C(=O)c3n[nH]c(-c4ccco4)c3C2c2ccc(O)c(OCC)c2)cc1 (centres undefined) do in these assays?
KB-V1 cytotox: inactive; Nrf2 block: inconclusive; A549 viability: 13%; KB-3-1 tox: inactive; PI4K2A block: -17

How did COc1ccc(-n2c(-c3ccccc3)cc3c2CCCC3=O)cc1 do in these assays?
KB-V1 cytotox: 12µM*; Nrf2 block: -30%; Giardia kill: 14; A549 viability: 4%; KB-3-1 tox: inconclusive; PI4K2A block: -3

Results for CN(C(=O)c1ccc(NC(=O)Cc2ccc(NC(=O)C3CCCN(C(=O)CCc4ccccc4)C3)cc2)cc1)C1CC1 (centres undefined) ?
KB-V1 cytotox: inactive; Nrf2 block: 12µM*; Giardia kill: 6; A549 viability: -11%; KB-3-1 tox: inconclusive; PI4K2A block: 3

How did CCC(=O)Nc1ccc(NC(=O)CSc2nc3cc4c(cc3cc2C)CCC4)cc1 do in these assays?
KB-V1 cytotox: inactive; Nrf2 block: 23µM*; Giardia kill: -6; A549 viability: inconclusive; KB-3-1 tox: inactive; PI4K2A block: -4

Results for COc1ccc(-c2c(C#N)c(N)nc3c2CCC3)cc1 ?
KB-V1 cytotox: inconclusive; Nrf2 block: -17%; Giardia kill: -7; A549 viability: -6%; KB-3-1 tox: inactive; PI4K2A block: -3

How did COc1ccccc1NCc1nc2ccccc2n1C do in these assays?
PI4K2A block: -4

Results for C(#CC1=CCCCC1)CNCc1ccccc1 ?
PI4K2A block: -10

How did COCC(=O)OCC(=O)c1cc(C)n(-c2ccc(Br)cc2)c1C do in these assays?
KB-V1 cytotox: inactive; Nrf2 block: 4%; Giardia kill: -3; A549 viability: -1%; KB-3-1 tox: inactive; PI4K2A block: 7

What do the screens show for `Cc1cc(C(=O)N2CCN(S(C)(=O)=O)CC2)sc1-c1ccccc1`?
KB-V1 cytotox: inactive; Nrf2 block: 7%; Giardia kill: 12; A549 viability: 4%; KB-3-1 tox: inactive; PI4K2A block: 2
